# Assay results: PubChem BioAssay (Tox21)
# Inconclusive results are not listed. A number with no mark means an inactive call. Active and inactive are the calls of the source. The call rests on the fitted dose curve; in most records, active means well fitted cell-killing curve with a large enough effect in the repeat runs; inconclusive means weak or mixed curves, or effect the other way; inactive means no such curve, though single readings can be large or run the other way.
# Assay: qHTS assay to identify small molecule antagonists of the retinoid-related orphan receptor gamma (ROR-gamma) signaling pathway - cell viability counter screen (AID 1159520); further: nearly all actives have a fitted effect of over 50% in size
# Settings: Tet-on RORgamma CHO cells viability, ATP luminescence, 16 h; series mostly up to 92.4 µM; activity, negative = cytotoxicity: at the top concentration
# Excerpt: U.S. Tox21 Program National Center for Advancing Translational Sciences [NCATS] NIH Chemical Genomics Center [NCGC] U.S. Environmental Protection Agency [EPA] National Institutes of Environmental Health Sciences [NIEHS] National Toxicology Program [NTP] U.S. Food and Drug Administration [FDA] Tox21 Assay Overview: Nuclear steroid hormone receptors are involved in many biological processes including inflammatory responses, cell proliferation, and apoptosis. Environmental factors or compounds disrupting these nuclear receptor pathways and gene expression may promote susceptibility to immunotoxicants and autoimmune diseases. One important group of these expression factors are the retinoid-related orphan receptors. To assess compounds that may interfere with the retinoid-related orphan receptor gamma (ROR-gamma) transcription factor, a cell-based luciferase assay was used. The CHO cell-based assay utilizes a TET-inducible ROR expression factor and ROR response element-LUC reporter gene. Reporter gene activity was induced using Doxycycline Hyclate and measured after 16 hr incubation. Tet-on ROR gamma CHO cells were used to screen against the Tox21 10K compound library for cytotoxicity by measuring the viability of the cells based on the quantitation of the ATP.
# Tox21 Assay Protocol Summary: Tet-on ROR gamma CHO cells were dispensed at 1,000 cells in 4 uL of culture medium per well into white wall/solid bottom 1536-well plates using a Multidrop Combi (Thermo Scientific, Waltham, MA) dispenser. Following incubation at 37 C and 5% CO2 for 4 hr, 23 nL of compounds dissolved in DMSO, positive controls or DMSO only were transferred by a Pintool station (Kalypsys, San Diego, CA) and after 2 hr incubation at 37 C, one ul of 1 uM (final concentration) of Doxycycline Hyclate was added to all the wells by using a Flying Reagent Dispenser (FRD) (Aurora Discovery, San Diego, CA). After 16 hr incubation at 37 C and 5% CO2, 5 uL of CellTiter-Glo reagent (Promega Corporation, Madison, WI) was added to each assay plate using FRD. After 30 min incubation at room temperature, luminescence was quantified on a ViewLux plate reader (Perkin Elmer, Waltham, MA).
# On the % scale 0 is the no-effect control and ±100 the full control effect; potency means the concentration at half of the fitted maximal effect.
SMILES,"activity, negative = cytotoxicity",Potency
COc1c2c(cc3c1OCO3)CCN(C)C2,-1.18% [at 42.5 µM],
Nc1ccccc1-c1ccccc1,-9%,
Cc1ccc(C)c2ccccc12,-1.45%,
CC(C)=CCN1CC[C@@]2(C)c3cc(O)ccc3C[C@@H]1[C@@H]2C,-4.13%,
CCC(C)c1cccc(C(C)CC)c1O (stereo not given),-8.74%,
[Cl-].[Cl-].[Cl-].[Yb+3],0.0497%,
N#CC(C#N)=NNc1cccc(Cl)c1,,2.73 µM (active)
CN1C2CCC(C)(C)C1CC(OC(=O)C(O)(c1cccs1)c1cccs1)C2 (stereo not given),-0.424% [at 42.5 µM],
CC[N+]1(CC)CCC(OC(=O)C(O)(c2ccccc2)c2ccccc2)C1 (stereo not given),4.25% [at 42.5 µM],
N#Cc1sc2c(=O)c3ccccc3c(=O)c=2sc1C#N,,2.17 µM (active)
COc1ccc2c3c1O[C@H]1[C@H](O)CC[C@H]4[C@@H](C2)N(C)CC[C@@]341,8.77%,
O=C1C(Cl)=C(Cl)C(=O)C(Cl)=C1Cl,,15.3 µM (active)
CNN,1.78%,
CC(C)C(Nc1ccc(C(F)(F)F)cc1Cl)C(=O)OC(C#N)c1cccc(Oc2ccccc2)c1 (stereo not given),-5.86%,
Brc1ccc(Oc2ccc(Br)cc2Br)c(Br)c1,-26.3%,
CCC(C)Nc1c([N+](=O)[O-])cc(C(C)(C)C)cc1[N+](=O)[O-] (stereo not given),-15.7%,
N#Cc1c2ccccc2cc2ccccc12,-14.1%,
Cc1cccc(Cc2cnc[nH]2)c1C,2.45% [at 42.5 µM],
BrCCCBr,12.7%,
O=C(Cl)c1ccccc1F,-2.34%,

SMILES,"activity, negative = cytotoxicity",Potency
Oc1cc(Cl)c(Cl)c(Cl)c1Cl,,53.2 µM (active)
c1ccc2nc(N3CCNCC3)ccc2c1,0.0754% [at 42.5 µM],
C[C@@H]1CC2=CC(=O)CC[C@@H]2[C@H]2CC[C@@]3(C)[C@@H](CC[C@]3(C)O)[C@@H]21,-9.18% [at 42.5 µM],
O=[N+]([O-])c1cc(C(F)(F)F)c(Cl)c([N+](=O)[O-])c1Nc1ncc(C(F)(F)F)cc1Cl,,4.86 µM (active)
COP(=S)(OC)Oc1nc(Cl)c(Cl)cc1Cl,-21.7%,
Oc1cc(Cl)cc(Cl)c1,-24.5%,
C=C(C)C(=O)[O][Sn]([CH2]CCC)([CH2]CCC)[CH2]CCC,,1.37 µM (active)
Oc1cccc(Cl)c1Cl,9.18%,
Nc1ccc(N=Nc2ccccc2)cc1,-0.548%,
CC(C)Br,-8.46%,
CC(C)C(Br)C(=O)NC(N)=O (stereo not given),0.453% [at 42.5 µM],
CCCN,6.68%,
C=CC(=C)C,-1.97%,
CNC(=O)/C=C(\C)OP(=O)(OC)OC,-2%,
S=C=Nc1ccccc1,0.914%,
CC(C)(C)c1ccc(OP(=O)(Oc2ccccc2)Oc2ccccc2)cc1,-5.8%,
NC1CCC(CC2CCC(N)CC2)CC1 (stereo not given),11%,
c1cc[n+]2c(c1)-c1cccc[n+]1CC2,8.8% [at 42.5 µM],
CCN1CCC2(CC1)COc1cc3c(cc12)N(C(=O)c1ccc(-c2ccc(-c4nnc(C)o4)cc2C)cc1)CC3,,28.3 µM (active)
CNC(=O)CSP(=O)(OC)OC,4.79%,
